# From the supplement of paper PMC9694430
# Assays:
# Experiment in all cases: thermal shift delta Tm vs DMSO control; higher = stronger stabilization (binding)
# Conditions in all cases: 12.5 µM; protein concentration 2 µM
# [1] = tested on: LOC_OS02G45750-cb003
# Method in brief: (§1)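 The melting temperature shift given here is a triplicate mean, measured against protein that received only DMSO. Melting temperatures came from Boltzmann fits of differential scanning fluorimetry data on E. coli-expressed, purified rice kinase domain constructs. Each 19.5 μl well contained 2 μM kinase, 100 mM potassium phosphate pH 7.5, 150 mM NaCl, 10% glycerol, 5 × SYPRO Orange and compound in DMSO. Plates were scanned from 25°C to 95°C at 0.05°C/s.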
# [2] = tested on: LOC_OS02G54510-cb004
# Method in brief: as §1
# [3] = tested on: LOC_OS03G04050-cb001
# Method in brief: as §1
# [4] = tested on: LOC_OS03G12390-cb001
# Method in brief: as §1
# [5] = tested on: LOC_OS03G27990-cb004
# Method in brief: as §1
# [6] = tested on: LOC_OS03G50450-cb001
# Method in brief: as §1
# [7] = tested on: LOC_OS03G50810-cb003
# Method in brief: as §1
# [8] = tested on: LOC_OS04G35114-cb001
# Method in brief: as §1
# [9] = tested on: T1, LOC_OS04G38480-cb003
# T1 sequence (whole entry): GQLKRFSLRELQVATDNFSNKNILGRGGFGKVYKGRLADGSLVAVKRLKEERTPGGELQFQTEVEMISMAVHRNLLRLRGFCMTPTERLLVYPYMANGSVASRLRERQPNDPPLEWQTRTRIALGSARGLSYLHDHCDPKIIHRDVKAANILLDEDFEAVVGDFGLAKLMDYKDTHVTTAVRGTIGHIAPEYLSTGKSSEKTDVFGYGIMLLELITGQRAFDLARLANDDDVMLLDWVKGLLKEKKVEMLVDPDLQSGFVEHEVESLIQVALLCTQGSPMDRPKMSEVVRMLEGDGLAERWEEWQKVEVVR
# Method in brief: as §1
# [10] = tested on: T2, LOC_OS04G41100-cb001
# T2 sequence (whole entry): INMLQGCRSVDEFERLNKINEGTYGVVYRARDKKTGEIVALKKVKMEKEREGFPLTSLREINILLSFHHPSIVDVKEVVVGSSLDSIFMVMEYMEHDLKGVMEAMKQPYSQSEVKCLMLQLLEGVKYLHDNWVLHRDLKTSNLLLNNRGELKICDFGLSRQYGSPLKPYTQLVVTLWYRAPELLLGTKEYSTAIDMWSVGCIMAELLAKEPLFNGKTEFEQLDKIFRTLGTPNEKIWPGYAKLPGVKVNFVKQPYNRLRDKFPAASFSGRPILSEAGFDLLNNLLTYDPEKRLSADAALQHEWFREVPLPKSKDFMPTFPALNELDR
# Method in brief: as §1
# [11] = tested on: LOC_OS04G57630-cb004
# Method in brief: as §1
# [12] = tested on: LOC_OS05G07850-cb002
# Method in brief: as §1
# [13] = tested on: LOC_OS05G16824-cb004
# Method in brief: as §1
# [14] = tested on: LOC_OS05G28520-cb001
# Method in brief: as §1
# [15] = tested on: LOC_OS05G30820-cb001
# Method in brief: as §1
# [16] = tested on: LOC_OS05G43570-cb004
# Method in brief: as §1
# [17] = tested on: LOC_OS06G16330-cb003
# Chain of LOC_OS06G16330-cb003 (as listed by the source): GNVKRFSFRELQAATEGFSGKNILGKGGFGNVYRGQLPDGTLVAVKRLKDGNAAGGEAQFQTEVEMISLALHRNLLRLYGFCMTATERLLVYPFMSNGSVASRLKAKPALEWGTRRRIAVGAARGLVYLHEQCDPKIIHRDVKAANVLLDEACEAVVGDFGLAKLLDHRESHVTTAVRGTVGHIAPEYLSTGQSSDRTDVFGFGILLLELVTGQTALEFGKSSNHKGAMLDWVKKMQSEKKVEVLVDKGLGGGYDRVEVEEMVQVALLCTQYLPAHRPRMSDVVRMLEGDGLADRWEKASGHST
# Method in brief: as §1
# [18] = tested on: T3, LOC_OS06G22820-cb001
# T3 sequence (whole entry): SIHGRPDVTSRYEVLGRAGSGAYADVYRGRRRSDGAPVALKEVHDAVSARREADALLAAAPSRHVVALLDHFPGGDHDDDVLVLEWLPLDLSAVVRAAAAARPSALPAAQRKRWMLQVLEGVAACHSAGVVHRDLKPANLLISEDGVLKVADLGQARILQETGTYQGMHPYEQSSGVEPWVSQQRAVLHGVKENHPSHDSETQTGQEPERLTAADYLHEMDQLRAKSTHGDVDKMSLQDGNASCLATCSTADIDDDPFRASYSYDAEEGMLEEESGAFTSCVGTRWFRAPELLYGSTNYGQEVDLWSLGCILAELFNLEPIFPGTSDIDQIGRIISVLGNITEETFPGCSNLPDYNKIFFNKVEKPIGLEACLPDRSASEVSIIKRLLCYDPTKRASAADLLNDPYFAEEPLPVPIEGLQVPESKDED
# Method in brief: as §1
# [19] = tested on: LOC_OS07G06570-cb004
# Method in brief: as §1
# [20] = tested on: LOC_OS07G07230-cb001
# Method in brief: as §1
SMILES,thermal shift delta Tm [1] [°C],thermal shift delta Tm [2] [°C],thermal shift delta Tm [3] [°C],thermal shift delta Tm [4] [°C],thermal shift delta Tm [5] [°C],thermal shift delta Tm [6] [°C],thermal shift delta Tm [7] [°C],thermal shift delta Tm [8] [°C],thermal shift delta Tm [9] [°C],thermal shift delta Tm [10] [°C],thermal shift delta Tm [11] [°C],thermal shift delta Tm [12] [°C],thermal shift delta Tm [13] [°C],thermal shift delta Tm [14] [°C],thermal shift delta Tm [15] [°C],thermal shift delta Tm [16] [°C],thermal shift delta Tm [17] [°C],thermal shift delta Tm [18] [°C],thermal shift delta Tm [19] [°C],thermal shift delta Tm [20] [°C]
O=C(Nc1cc(C(F)(F)F)cc(C(F)(F)F)c1)c1cc(Cl)ccc1O,0.1,-0.16,0.55,1.46,0.24,0.5,0.7,0.29,0.16,0.52,-0.05,-0.13,-0.94,0.78,0.67,0.76,0.52,0.91,1.68,-0.11
CC(C)(CCCCCC(O)CCCCCC(C)(C)C(=O)O)C(=O)O,0.72,0.34,0.51,-0.22,0.25,0.67,0.41,0.9,2.27,0.2,0.04,0.87,0.14,0.47,0.38,0.54,-0.14,0.48,0.64,-0.4
Cn1c2ccccc2c2c3c(c4c5ccccc5n(CCC#N)c4c21)CNC3=O,5.83,0.92,0.61,2.98,1.85,1.84,6.02,11.6,2.74,0.46,0.32,14.2,7.06,1.51,1.15,1.86,7.19,1.21,-0.17,1.18
CCOc1cc(N2CCC(O)CC2)ccc1Nc1ncc2c(n1)N(C)c1ccccc1C(=O)N2C,-0.35,-0.02,0.11,2.48,-0.12,0.38,0.11,0.71,1.18,0.38,-0.09,1.85,-1.07,0.32,0.48,0.23,0.05,0.49,1.48,0.47
O=C(O)c1ccc2c3c1cccc3c(=O)n1c3ccccc3nc21,3.28,0.56,0.18,2.82,0.62,0.23,0.91,2.73,2.31,1.19,0.77,7.31,1.51,0.41,0.73,0.15,4.49,0.29,0.54,1.19
O=C(O[C@@H]1Cc2c(O)cc(O)cc2O[C@@H]1c1cc(O)c(O)c(O)c1)c1cc(O)c(O)c(O)c1 [(-)-Epigallocatechin Gallate],-1.81,-0.12,0.68,-1.02,0.05,-0.27,-1.51,-2.2,2.43,1.15,0.03,-2.62,-0.59,0.94,0.74,1.57,0.52,1.84,-0.75,0.18
